Experimental findings from PubChem BioAssay AID720690 (Broad Institute, 2013) are described below.

Potency and affinity values are given separately. The source made the active and inactive calls.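 How the source made its calls: active means every repeat run showing a signal drop whose fitted half-maximal concentration is at most twice the top tested concentration; inconclusive means repeat runs disagree, or flat partial drop, or poor fit; inactive means the rest.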

A short description of this experiment: general mammalian cell viability loss – activator set, cherry-pick, cytotoxicity control for miR-122 modulator project, dose response (AID 720690). The following applies: HEK293T viability, CellTiter-Glo luminescence, 48 h; series mostly up to 26 µM. On the technique in general: Cellular ATP, detected with luciferase, serves as a proxy for viable cell number.
Take `CCN(C[C@H]1[C@H](c2ccccc2)[C@@H](CO)N1C(=O)C1CC1)C(=O)NC1CCCC1`: the call was inactive. Regarding `C[C@@H]1CN([C@H](C)CO)S(=O)(=O)c2ccc(-c3ccc(C(=O)N(C)C)cc3)cc2O[C@@H]1CN(C)C(=O)C1CCC1`, the outcome was inactive. The result for `CN1C(=O)c2cc(NC(=O)Cc3ccccc3)ccc2OC[C@@H]2O[C@@H](CC(=O)O)CC[C@H]21` reads “inactive”; that for `Fc1ccccc1-c1nc(-c2ccncc2)no1`, “inactive”.

Turning to `COc1cccc(-c2csc(N3CCN(CC(=O)Nc4ccc5c(c4)OCO5)CC3)n2)c1`, the call was inactive. The result for `CCCNC(=O)N1C[C@@H]2[C@H](c3ccccc31)[C@@H](CO)N2Cc1cc(F)ccc1F` reads “inactive”; that for `COc1ccc(S(=O)(=O)N(C)C[C@@H]2Oc3cc(-c4cccc(F)c4)ccc3S(=O)(=O)N([C@@H](C)CO)C[C@H]2C)cc1`, “inactive”. For `Cc1ccc(-c2noc(CCC(=O)Nc3ccccc3C)n2)cc1` the value was “inactive”; for `COCC(=O)Nc1ccc2c(c1)C(=O)N(C)[C@@H]1CC[C@@H](CC(=O)OC)O[C@@H]1CO2`, “inactive”.

On to `COc1cc(-c2nnc3sc(C4CCCCC4)nn23)cc(OC)c1OC`, for which the call was inactive. `COC(=O)C[C@H]1CC[C@@H]2[C@@H](COc3ccc(NC(=O)c4cscn4)cc3C(=O)N2C)O1`: the compound was called inactive. The result for `C[C@@H]1CN([C@H](C)CO)S(=O)(=O)c2ccc(-c3ccccc3)cc2O[C@@H]1CN(C)C(=O)c1ccc2c(c1)OCO2` reads “inactive”; that for `C/C=C/c1ccc([C@@H]2[C@@H](CO)N[C@@H]2CN(C(=O)C2CCCC2)C(C)C)cc1`, “inactive”. For `CCC(=O)N1[C@@H](CO)[C@H](c2ccccc2)[C@@H]1CN(C(C)C)S(C)(=O)=O` the value was “inactive”; for `CN1C(=O)c2cc(NC(=O)c3cccc(F)c3)ccc2OC[C@H]2O[C@H](CC(=O)NC3CCC3)CC[C@@H]21`, “inactive”; for `COCCNC(=O)C[C@H]1CC[C@@H]2[C@H](COc3ccc(NC(=O)c4cnccn4)cc3C(=O)N2C)O1`, “inactive”.

Regarding `C/C=C/c1ccc([C@@H]2[C@@H](CO)N(C(=O)Cc3cccnc3)[C@H]2CNC(C)=O)cc1`, the result was inactive.

For the compound `COC(=O)C[C@H]1CC[C@H]2[C@H](COc3ccc(NC(=O)NC(C)C)cc3C(=O)N2C)O1`, the call was inactive. The result for `COc1ccc(C(O)(CC(C)C)C(CN2CCOCC2)c2ccccc2)cc1` (stereo not given) reads “inactive”.

For the compound `COc1ccc(S(=O)(=O)Nc2cccc3c2O[C@H](CN(C)CC2CCCCC2)[C@@H](C)CN([C@H](C)CO)C3=O)cc1`, the compound was classed as inactive.

Take `CC(C)NC(=O)Nc1ccc2c(c1)C(=O)N(C)[C@@H]1CC[C@H](CC(=O)NCC(F)(F)F)O[C@H]1CO2`: the compound was classed as inactive. Take `OCc1ccc(-c2nn(Cc3ccccc3)c3ccccc23)o1`: the call was inactive. As to `CN1C(=O)c2cc(NC(=O)c3cc(F)cc(F)c3)ccc2OC[C@@H]2O[C@@H](CC(=O)O)CC[C@@H]21`, the compound was called inactive. The result for `COc1ccc(-c2oc3ncnc(NCCCN4CCOCC4)c3c2-c2ccc(OC)cc2)cc1` reads “inactive”; that for `Cc1nnc(NC(=O)CSc2nc(C(C)C)nc3sc(C)c(C)c23)s1`, “inactive”; that for `COc1cc(-c2nnc(-c3ccco3)o2)ccc1OCc1ccccc1`, “inactive”.

With `CCCNC(=O)C[C@@H]1CC[C@H]2[C@@H](COc3ccc(NC(=O)c4ccc(C(F)(F)F)cc4)cc3C(=O)N2C)O1`, the compound was classed as inactive. With `COCC(=O)N(C[C@H]1[C@H](c2ccccc2)[C@H](CO)N1C(=O)NC(C)C)C(C)C`, the call was inactive.

As for `COCC(=O)N(C)C[C@H]1Oc2cc(C#Cc3cccnc3)ccc2S(=O)(=O)N([C@H](C)CO)C[C@H]1C`, the call was inactive. For `CCOc1cc(-c2nccc3cc(OC)c(OC)cc23)cc(OCC)c1OCC` the value was “inactive”; for `C[C@@H]1CN([C@H](C)CO)S(=O)(=O)c2ccc(C3=CCCC3)cc2O[C@@H]1CN(C)C(=O)c1cnccn1`, “inactive”; for `C[C@H]1CN([C@@H](C)CO)C(=O)c2cc(C#Cc3cccnc3)cnc2O[C@H]1CN(C)S(=O)(=O)c1ccccc1F`, “inactive”. The result for `COc1ccc(CCNC(=O)c2c(C)cc(=O)oc2C)cc1OC` reads “inactive”; that for `Fc1ccc(CN2CCN(c3ncnc4scc(-c5ccc(F)cc5)c34)CC2)cc1`, “inactive”; that for `COc1cc(NC(=O)c2c(F)c(F)c(F)c(F)c2F)c(OC)cc1Cl`, “inactive”. For `CC(C)N(C[C@H]1[C@H](c2ccccc2)[C@@H](CO)N1S(C)(=O)=O)C(=O)CN(C)C` the value was “inactive”. Regarding `C/C=C/c1ccc([C@H]2[C@@H](CO)N(Cc3ccccn3)[C@H]2CNC(C)=O)cc1`, the outcome was inactive. With `CC(=O)N(C[C@H]1N[C@H](CO)[C@@H]1c1ccc(-c2ccccc2)cc1)C(C)C`, the compound was called inactive. Turning to `COCCN(C[C@H]1[C@H](c2ccccc2)[C@@H](CO)N1C(=O)C1CCC1)C(C)=O`, the call was inactive. For `COC(=O)c1cc(NS(=O)(=O)c2ccc3c(c2)CCC(=O)N3)cc(C(=O)OC)c1` the value was “inactive”.
